Our source for the Potency values is PubChem BioAssay AID1345082 (National Center for Advancing Translational Sciences (NCATS), 2018).

Screen size: about 94,000 compounds; about 4,000 (4.3%) were called active. Entries that show only a call come without a potency. Another 29% or so got no clear call; they are omitted. The call rests on the fitted dose curve; in most records, active means well fitted inhibition curve with a large enough effect; inconclusive means small, poorly fitted or top-dose-only effect; inactive means no such curve, though single readings can be large or run the other way. This excerpt belongs to a sample that is enriched for actives.
Potency means the concentration at half of the fitted maximal effect.

This experiment is described as follows: Cytotoxic Profiling in NIH 3T3 Cell Line of Diverse Libraries Using Quantitative High-Throughput Screening. Further: nearly all actives have a fitted effect of over 55% in size. Conditions: NIH 3T3 viability, CellTiter-Glo ATP luminescence, 48-72 h; series mostly up to 96.7 µM. From the text:
Cell-based phenotypic screening is a commonly used approach to discover biological pathways, novel drug targets, chemical probes and high-quality hit-to-lead molecules. Many hits identified from high-throughput screening campaign are ruled out through a series of follow-up potency, selectivity/specificity, and cytotoxicity assays. Prioritization of molecules with little or no cytotoxicity for a more in-depth downstream evaluation influence the future direction of projects, so cytotoxicity profiling of the screening libraries at early stage is essential for increasing the likelihood of candidate success. In this study, we analyzed results from a cell-based cytotoxicity screening campaign, comprising nearly 10,000 compounds in NCATS annotated libraries, and over 100,000 compounds in a diversity library, evaluated in four normal cell lines (HEK 293, NIH 3T3, CRL-7250 and HaCat) and a cancer cell line (KB 3-1, a HeLa subline) with overall screening outcomes, hit rates, pan-activity and selectivity. For the annotated library, we also examined the primary targets and mechanistic pathways regularly associated with cell death. To our knowledge, this is the first study to use high-throughput screening to profile large libraries for cytotoxicity assessment in both normal and cancer cell lines. In summary, the results generated here constitutes a valuable resource for the scientific community and provides insight on identifying cytotoxic compounds with particular mechanisms of action, and prioritizing compounds with suitable cytotoxicity profile for further evaluation.
NIH 3T3 cells were seeded into white 1536-well plates using a Multidrop Combi peristaltic dispenser (ThermoFisher, Waltham, MA) at a density of 400 cells/well in 5 uL of medium respectively. A pintool (Kalypsys) was used to transfer 23 nL of compound solution to the 1536-well assay plates. After 48 or 72 hr incubation at 37 degree Celsius, 5% CO2 and 95% humidity, 2.5 uL of CellTiter-Glo (Promega) was dispensed into each well using a dispenser (Aspect Automation, St. Paul, MN) with solenoid valves (Lee Valves, Westbrook CT). Plates were left at room temperature for 10 min before imaging the ATP-coupled luminescence using a ViewLux microplate imager (PerkinElmer, Waltham, MA).
(Cellular ATP, detected with luciferase, serves as a proxy for viable cell number.)
Turning to `Cc1cc(C)cc(C(=O)NC2CCN(c3cnn(C)c(=O)c3)CC2)c1`, the Potency is 39.8 µM (active). As for `COC1CN(c2cccc(F)c2)C12CCN(C1CCOCC1)CC2` (stereo unspecified), the Potency result is “inactive”. For the molecule `O=C(Cc1cccc(Cl)c1)N1CCCN(c2ccc3nnc(C4CC4)n3n2)CC1`, the Potency result was “inactive”. Take `OC1(CN2CCC(CCn3cccn3)CC2)CNCCOC1` (stereo unspecified): the Potency entry was “inactive”. In the case of `CC(C)Cc1cc(CNc2nc(C(C)(C)C)nc3c2cnn3C)no1` it was 44.7 µM (active). The entry for `O=c1[nH]c(C2CCN(Cc3ccccc3)CC2)nc2ccc(F)cc12` is “inactive”; for `CNC(=O)[C@@H]1CN(C(=O)c2n[nH]c3ccccc23)C[C@H]1COC` it is “inactive”; for `CC(=O)N1CCC2(CC1)CN(C(=O)Cc1cccc(Cl)c1)CCO2` it is “inactive”.

For the molecule `O=C1c2cc(N3CCOCC3)nc(-c3cccnc3)c2CN1C1COC1`, the Potency is 8.91 µM (active). As to `COc1ccc(C(=O)N2CCC(N3C[C@H](O)C[C@H]3C(=O)NC3CCCCC3)CC2)cn1`, the Potency entry is “inactive”.

Consider `Cc1noc(C)c1[S+](=O)([O-])N1CCC2(CC1)C(=O)NN=C2c1cccnc1`, for which the Potency entry is “inactive”. For `CCN1C(=O)C2CC3(CCN(C(=O)c4cc5ccccc5[nH]4)CC3)CN2C1=O` (stereo unspecified), the Potency result was “inactive”. In the case of `O=C(NCC1CCOCC1)Nc1cccc(Cl)c1` it was “inactive”; in that of `COc1ccc(CNC(=O)c2noc(-c3ccc(F)cc3)n2)cc1`, “inactive”; in that of `CN1C(=O)CCC2(CNC(=O)c3ccoc3)CCCC=C12` (stereo unspecified), “inactive”.

Regarding `COCCNC(=O)[C@@H]1C[C@H](Oc2cccnc2)CN1C(=O)c1nccn1C`, the Potency result is “inactive”. In the case of `COc1ccc(-c2ncc3c(n2)OCCN(Cc2ccccc2)C3=O)cn1` it was 35.5 µM (active); in that of `CC(=O)N1CCN(C(=O)c2ccc3nc(-c4ccncc4)oc3c2)CC1`, “inactive”; in that of `Cc1ccccc1N1Cc2c(NCC(C)C)ncnc2N(C)CC1=O`, “inactive”. Turning to `CC1=C[C@@H](CN2CCOCC2)[C@H](C(C)C)C[C@H]1Cc1nnc(-c2ccc([N+](=O)[O-])cc2)o1`, the Potency is 35.5 µM (active). For the molecule `O=C(NC1CC1)c1cc2n(n1)CCN(C(=O)c1ccc3n[nH]nc3c1)C2`, the Potency result is “inactive”.

For the molecule `O=C(NC1CCN(c2cc(-c3ccccc3)[nH]n2)CC1)c1cccs1`, the Potency entry was “inactive”.

`COCCn1ncc(N2CCCC(CC(=O)NCc3cccc(C)c3)C2)cc1=O` (stereo unspecified): the Potency result was “inactive”. Turning to `O=[S+]([O-])(c1cccs1)N1CCN(c2nccc(Nc3ccccc3F)n2)CC1`, the Potency was 25.1 µM (active). With `COc1ccccc1C(=O)N1CCc2nnc([C@@H]3C[C@@H](O)CN3C)n2CC1`, the Potency result was “inactive”. Regarding `CCN1CC(C(=O)NCC2(c3ccccc3F)CCCC2)CC1=O` (stereo unspecified), the Potency result was “inactive”. As for `COc1ccc(NC(=O)Cn2ccn3nc(-c4ccc(F)cc4)c(CO)c3c2=O)cc1OC`, the Potency result was “inactive”. Consider `O=C(C1CCC1)N1CCC(Oc2cccnc2)C1` (stereo unspecified), for which the Potency result was “inactive”. Turning to `O=C(Nc1cccc(Cl)c1)[C@@H]1C[C@@H](c2ccc(F)cc2)N([S+](=O)([O-])c2cccnc2)C1`, the Potency is 35.5 µM (active). As to `COC(=O)CNC(=O)C1CCN(Cc2ccccc2-c2ccccc2F)CC1`, the Potency entry was “inactive”. Consider `Cc1cccc(C)c1NC(=O)N(C)CC1CCOCC1`, for which the Potency result was “inactive”. `O=C1CCN(C(=O)c2ccc3ccccc3n2)CCCCCCN1`: the Potency entry is “inactive”. For the molecule `CC1(C)[C@H](Cc2cc(CCO)on2)C[C@@H]1NCC1CC1`, the Potency entry is “inactive”. In the case of `CNc1nc(C(=O)NCc2ccc3[nH]c(-c4ccc(F)cc4)c(C)c3c2)cs1` it was 50.1 µM (active); in that of `CCN1c2cc(C(=O)Nc3ccc(F)c(Cl)c3)ccc2C(=O)N2CCCCC21` (stereo unspecified), 25.1 µM (active); in that of `O=C(NCCc1noc(C2CCCC2)n1)c1cc(F)c(F)cc1Cl`, “inactive”. As for `CS(=O)(=O)c1ccc(CN2CCOC(c3cccnc3)C2)cc1` (stereo unspecified), the Potency entry is “inactive”. In the case of `CCN1CCN(CCNC(=O)C2Cn3cccc3C(=O)N2Cc2cccnc2)CC1` (stereo unspecified) it was “inactive”.

Take `COCCOCc1nc(C2CCN(C(=O)c3ccncc3)CC2)no1`: the Potency result was “inactive”. In the case of `Cc1nn(-c2ccc(C(C)(C)C)cc2)c(C)c1[C@@H]1C=C[C@@H](NC(=O)c2ccco2)C1` it was 35.5 µM (active). Take `Cc1ccc(NC(=O)NC[C@H]2O[C@@H](CC(=O)N3CCN(c4ccccc4)CC3)[C@H](O)[C@@H]2O)cc1`: the Potency result was “inactive”. For `CN1C[C@@H]2CC[C@H](C1)N(Cc1cccc(OCCN3CCOCC3)c1)C2`, the Potency entry was “inactive”. Consider `COc1ccc(CNC(=O)NCC2Cn3cccc3CN2C)cc1` (stereo unspecified), for which the Potency entry was “inactive”. Regarding `Cc1cccc(C(=O)N2CCCN(c3nnc4ccccn34)CC2)c1`, the Potency result is “inactive”. With `COc1cccc(-c2cc(C(=O)N3CCN(C(C)=O)CC3)c3cnn(C)c3n2)c1`, the Potency result was “inactive”.

Turning to `COCC(=O)NC1CCC12CCN(C(=O)Nc1ccccc1)CC2` (stereo unspecified), the Potency entry was “inactive”.

Turning to `COc1ccc(CN2CCC3(CC2)OCCN(Cc2ccccc2F)C3=O)cc1O`, the Potency result was “inactive”. In the case of `O=C1CC2(CCN(C(=O)C3CCN(C(=O)Cc4ccc(F)cc4)CC3)CC2)Oc2ccccc2N1` it was “inactive”; in that of `O=C(Nc1ccccc1)N1CCCC(c2nn(-c3ccccn3)c(=O)[nH]2)C1` (stereo unspecified), “inactive”. In the case of `CC(=O)NC1(C)CCN(Cc2cnc(-c3ccc4c(ccn4C)c3)s2)CC1` it was “inactive”; in that of `Fc1ccc(CN2CCOC[C@H]2c2ncc(-c3cccnc3)[nH]2)cc1`, “inactive”; in that of `O=C(NCc1ccc2c(c1)OCO2)c1noc(-c2ccc(F)cc2)n1`, “inactive”. For `Cc1nc(N2CCC(C(=O)NCc3ccc(C(C)C)cc3)CC2)cc(C(F)(F)F)n1`, the Potency was 25.1 µM (active). In the case of `O=C(c1ccc2c(c1)OCO2)N1CCC(n2c(=O)[nH]c3ccccc32)CC1`, the Potency entry is “inactive”. Turning to `CCn1cc(CN2CCCCCNC(=O)[C@@H]3CCC[C@@H]32)cn1`, the Potency result is “inactive”.

`COc1ccc(CCNC(=O)c2nnn3cc(-c4ccccc4)[nH]c(=O)c23)cc1OC`: the Potency result is “inactive”. In the case of `Cc1ccc(-n2cccn2)c(CN2CCC(CNS(C)(=O)=O)C2)c1` (stereo unspecified), the Potency entry is “inactive”. `O=C(c1ccccc1)N1CCCCC1c1nc(C2CC2)n[nH]1` (stereo unspecified): the Potency entry is “inactive”. The entry for `Cn1cnc(S(=O)(=O)N[C@H]2CCN(C(=O)CSCC(=O)O)[C@H](C(=O)N[C@H](Cc3ccccc3)C(N)=O)C2)c1` is “inactive”; for `CCCN1CCCC2(CCN(C(=O)C(=O)c3cccn3C)C2)C1=O` (stereo unspecified) it is “inactive”. `CCc1cc(=O)n(CC(=O)Nc2cccc(C(C)=O)c2)c(-c2ccccc2)n1`: the Potency was 35.5 µM (active).
